# Several values for one entry are separate records, joined by “and”; a condition that tells them apart may be missing. Identical values can stand only once. Some compounds were tested as several samples or in several runs, with calls that do not always agree. Activity calls are given as the source filed them. How the source made its calls: active means hit-call score of the fitted dose curve at least 0.9, where 1 is the maximum; inactive means score below 0.9.
# Experiment: APR_HepG2_MitoticArrest_24hr: Apredica 24-hour HepG2 Assay for Mitotic Arrest (AID 2282910)
# Conditions: high-content imaging, actives raise or lower the signal
# Experimental: APR_HepG2_24hr is a cell-based, multiplexed-readout assay that uses HepG2, a human liver cell line, with measurements taken at 24 hours after chemical dosing in a 384-well plate.APR_HepG2_MitoticArrest_24hr is one of 10 assay component(s) measured or calculated from the APR_HepG2_24hr assay. It is designed to make measurements of cell phenotype, a form of morphology reporter, as detected with fluorescence intensity signals by HCS Fluorescent Imaging technology.Data from the assay component APR_HepG2_MitoticArrest_24hr was analyzed into 1 assay endpoint. This assay endpoint, APR_HepG2_MitoticArrest_24hr, was analyzed with bidirectional fitting relative to DMSO as the negative control and baseline of activity. Using a type of morphology reporter, measures of protein for gain or loss-of-signal activity can be used to understand the signaling at the pathway-level as they relate to the gene . Furthermore, this assay endpoint can be referred to as a primary readout, because this assay has produced multiple assay endpoints where this one serves a signaling function. To generalize the intended target to other relatable targets, this assay endpoint is annotated to the cell cycle intended target family, where the subfamily is arrest.
# Cells were treated with dimethyl sulfoxide (DMSO) as a solvent control at a final concentration of 0.5% v/v or with compounds in DMSO with a resulting final DMSO concentration of 0.5% v/v. Compound treatment was done at concentrations of 0.39, 0.78, 1.56, 3.12, 6.24, 12.5, 25, 50, 100, and 200 uM in duplicate on each plate. Cells were treated with compounds for 1, 24, or 72 hr. Carbonyl […] m-chloro-phenylhydrazone (CCCP) and taxol were used as positive controls for mitochondrial function and cytoskeletal stability, respectively; DMSO served as the negative control for this experiment. Cells were fixed by the direct addition of 50 uL formaldehyde in Hank's Balanced Salt Solution (HBSS) to a final concentration of 3.7%. After incubation in the fixation medium for 30 min at room temperature (293-298 K), cells were rinsed twice with HBSS and treated with cell permeabilization buffer (16 uL of 0.5% Triton X-100) for 10 min at room temperature (293-298 K) before labeling. For mitochondrial membrane potential and mitochondrial measurements, pre-fixed cells were incubated with 50 uL of MitoTracker Red CMXRos (Invitrogen) at a concentration of 250 nM for 30 min before fixation. In the remaining cases, post-fixed cells were labeled by incubation with a multiplexed mixture of primary antibodies in HBSS for 60 min at room temperature (293-298 K) to detect immunoreactivity of c-Jun (1:500), phospho-histone H3 (1:100), phospho-histone H2A.x (1:200), p53 (1:400), alpha-tubulin (1:200) and Hoechst 33342 (2 ug/mL). Cells were labeled for multiplexed imaging on two separate plates: a) Hoechst 33342, MitoTracker Red, phospho-histone H3, and alpha-tubulin, and b) Hoechst 33342, phospho-histone H2A.x, and c-Jun. A final rinse with HBSS (50 uL) was performed before analysis. The primary and secondary antibodies for the proteins were phospho-histone H3 (rabbit anti-phospho-histone H3 and FITC-donkey anti-rabbit IgG), phospho-histone H2A.x (mouse anti-phospho-histone H2A.x and FITC-donkey anti-mouse IgG), c-Jun (rabbit anti-phospho-c-Jun and Cy3-donkey anti-rabbit IgG), p53 (sheep anti-p53 and Cy5-donkey anti-sheep IgG), alpha-tubulin (mouse anti-alpha-tubulin and Cy5-donkey anti-mouse IgG). These antibodies are available as the CellCiphr HepG2 assay kit (Millipore).Digital images of each well were captured using a Cellomics ArrayScan VTI (Thermo Scientific Cellomics) (0.8 NA objective, 0.63x optical coupler, and XF-93 filter set) at 20x magnification. The images were acquired using the autofocus feature of the ArrayScan instrument, which entails the following steps. First, the camera focuses on channel 1 (Hoechst 33342), where nuclei are identified. Second, a Z offset of 1 um is used for capturing mitochondria (MitoTracker Red). […]
Compound,outcome,AC50
O=C(c1ccc(O)cc1O)c1ccc(O)cc1O,inactive,–
COC(=O)c1ccc(I)cc1S(=O)(=O)NC(=O)Nc1nc(C)nc(OC)n1,inactive,–
CC(C)(C)[C@@H](O)[C@@H](Cc1ccc(Cl)cc1)n1cncn1,inactive,–
O=C(Nc1ccc([N+](=O)[O-])cc1Cl)c1cc(Cl)ccc1O,–,784 nM (active)
C#CCOC(=O)[C@@H](C)Oc1ccc(Oc2ncc(Cl)cc2F)cc1,inactive,–
CSC(=O)c1cccc2nnsc12,inactive,–
CCOC(=O)COc1cc(-n2ncc(C(F)(F)F)c(C)c2=O)c(F)cc1Cl,inactive,–
N[C@@H](Cc1cc(I)c(Oc2ccc(O)c(I)c2)c(I)c1)C(=O)O,inactive,–
CCCN(CCC)C(=O)SCC,inactive,–
CCOC(=O)[C@H](C)Oc1ccc(Oc2nc3ccc(Cl)cc3o2)cc1,inactive,–
COC(=O)CSc1cc(N=c2sc(=O)n3n2CCCC3)c(F)cc1Cl,inactive,–
CCN(Cc1c(F)cccc1Cl)c1c([N+](=O)[O-])cc(C(F)(F)F)cc1[N+](=O)[O-],inactive,–
O=C(O)C1(C(=O)Nc2ccc(Cl)cc2Cl)CC1,inactive,–
C[C@]12C[C@H](O)[C@H]3[C@@H](CCC4=CC(=O)CC[C@@]43C)[C@@H]1CC[C@@H]2C(=O)CO,inactive,–
CCCCOCCOCCOCc1cc2c(cc1CCC)OCO2,inactive,–
S=C(S)NCCNC(=S)S.[Mn+2].[S-]C([S-])=NCCN=C([S-])[S-].[Zn+2],inactive,55.2 µM (active) and 107 µM (active)
COC(=O)c1ccccc1S(=O)(=O)NC(=O)Nc1nc(OC(F)F)cc(OC(F)F)n1,inactive,–
CCCOC(=O)c1ccc(C(=O)OCCC)nc1,inactive,–
CCOC(=O)c1ccc(O)cc1,inactive,–
COc1nc(C)nc(NC(=O)NS(=O)(=O)c2ccccc2OCCCl)n1,inactive,–

Compound,outcome,AC50
COC(=O)c1ccccc1C(=O)O,inactive,–
CCNc1nc(N)nc(Cl)n1,inactive,–
CCN(CC)C(=O)c1cccc(C)c1,inactive,–
Oc1ccc(C(c2ccc(O)cc2)C(Cl)(Cl)Cl)cc1,inactive,–
CCOC(=O)C(C)Oc1ccc(Oc2nc3ccc(Cl)cc3o2)cc1 (stereo not given),inactive,–
CCCCC(CC)CN1C(=O)C2C3C=CC(C3)C2C1=O (stereo not given),inactive,–
CCOC(=O)C(C)Oc1ccc(Oc2cnc3cc(Cl)ccc3n2)cc1 (stereo not given),inactive,–
CCCCOC(=O)C(C)Oc1ccc(Oc2ccc(C(F)(F)F)cn2)cc1 (stereo not given),inactive,–
CC(C)CCCCCCc1ccc(O)cc1,–,26300 nM (active)
C=CCOC(Cn1ccnc1)c1ccc(Cl)cc1Cl (stereo not given),inactive,–
CCCN(CCC)c1c([N+](=O)[O-])cc(C(F)(F)F)c(N)c1[N+](=O)[O-],inactive,–
c1ccc(Nc2ccccc2)cc1,inactive,–
CCCCC(CC)COC(=O)c1ccccc1C(=O)O (stereo not given),inactive,–
N#CSCSc1nc2ccccc2s1,inactive,–
C[C@]12CC[C@@H]3c4ccc(O)cc4C[C@@H](CCCCCCCCCS(=O)CCCC(F)(F)C(F)(F)F)[C@H]3[C@@H]1CC[C@@H]2O (stereo not given in full),inactive,–
O=C(c1ccccc1)C1CCCCC1,inactive,–
COc1c(Cl)ccc(Cl)c1C(=O)O,inactive,–
Cc1nn(C)c(Oc2ccccc2)c1C=NOCc1ccc(C(=O)OC(C)(C)C)cc1,inactive,–
CCCCOC(=O)[C@@H](C)Oc1ccc(Oc2ccc(C(F)(F)F)cn2)cc1,inactive,–

# — PubChem BioAssay (EPA / NIEHS)
